Assay results taken from PubChem BioAssay (NCI).
Compounds without any hit were thinned out: in the full panel of roughly 83,000, 20% have a hit.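 The test compound was applied at a single concentration to cells in 96-well plates for 48 hours, and percent growth was recorded.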 Values without a mark were called inactive. Activity calls are given as the source filed them. The calls were made as follows: active = growth percent below 10; inactive = the rest.

Key:
Assay in all cases: NCI-60 one-dose screen, 48 h (100 = growth as untreated, 0 = no growth, -100 = all killed)
Details in all cases: 10 µM unless noted
NCI-H23 lung = tested on: NCI-H23 lung
NCI-H226 lung = tested on: NCI-H226 lung
NCI-H322M lung = tested on: NCI-H322M lung
HOP-62 NSCLC = tested on: HOP-62 NSCLC
NCI-H460 lung = tested on: NCI-H460 lung
NCI-H522 lung = tested on: NCI-H522 lung
A549/ATCC NSCLC = tested on: A549/ATCC NSCLC
786-0 renal = tested on: 786-0 renal
COLO 205 colon = tested on: COLO 205 colon
DU-145 prostate = tested on: DU-145 prostate
K-562 leukemia = tested on: K-562 leukemia
MALME-3M melanoma = tested on: MALME-3M melanoma
MDA-MB-231 breast = tested on: MDA-MB-231 breast
RXF 393 renal = tested on: RXF 393 renal
SF-268 CNS = tested on: SF-268 CNS
SF-295 CNS = tested on: SF-295 CNS
SF-539 CNS = tested on: SF-539 CNS
UACC-257 melanoma = tested on: UACC-257 melanoma
M14 melanoma = tested on: M14 melanoma

| Structure (SMILES) | growth (NCI-H23 lung) | growth (NCI-H226 lung) | growth (NCI-H322M lung) | growth (HOP-62 NSCLC) | growth (NCI-H460 lung) | growth (NCI-H522 lung) | growth (A549/ATCC NSCLC) | growth (786-0 renal) | growth (COLO 205 colon) | growth (DU-145 prostate) | growth (K-562 leukemia) | growth (MALME-3M melanoma) | growth (MDA-MB-231 breast) | growth (RXF 393 renal) | growth (SF-268 CNS) | growth (SF-295 CNS) | growth (SF-539 CNS) | growth (UACC-257 melanoma) | growth (M14 melanoma) |
| --- | --- | --- | --- | --- | --- | --- | --- | --- | --- | --- | --- | --- | --- | --- | --- | --- | --- | --- | --- |
| COc1ccc(-c2cc(C(=O)Nc3ccc(C)cc3)nc3[nH]c(=O)sc23)cc1 | 75.4% | 80.1% | 78.5% | 84.7% | 68.8% | 24.3% | 50.6% | 65.2% | 78.8% | 89.6% | 61.9% | 73.3% | 86.3% | 85.8% | 88.7% | 70.7% | 75.6% | 51.4% | 70.8% |
| C[C@H](NC(=O)c1snnc1C1CC1)c1c(F)cccc1Cl | 97.3% | 96.1% | 123% | 107% | 110% | 94.2% | 101% | 112% | 219% | 127% | 115% | 119% | 105% | -22.6% (active) | 114% | 96.8% | 96.6% | 115% | 116% |
| COc1cc(C2CC(c3ccc(Cl)cc3)=NN2C(C)=O)ccc1Oc1ccnc2cc(Cl)ccc12 (stereo unspecified) | 64.1% | 19.5% | 53.3% | 23.1% | 30.8% | 40.9% | 42.6% | 33.6% | 26.2% | 36.6% | 65.3% | 53.9% | 36.1% | 46.1% | 57.5% | 18.3% | 40.2% | 68.5% | 79.9% |
| CSC1=N/C(=C\c2cccc(OCc3ccc(Cl)cc3)c2)C(=O)N1 | 82.8% | 75% | 87.2% | 99.4% | 81.3% | 48% | 83.4% | 83.8% | 82.8% | 77.7% | 81.7% | 99% | 99.8% | 104% | 85.3% | 87.6% | 99% | 100% | 88% |
| CCOC(=O)Cc1cc(Br)c(OCc2ccccc2)c(Br)c1 | 94.1% | 88.4% | 102% | 96.4% | 114% | 80.3% | 104% | 92.8% | 127% | 115% | 86% | 106% | 89.1% | 96.4% | 106% | 92.3% | 106% | 99.6% | 99.6% |
| O=C(CSc1nc2c(n1Nc1ccccc1)-c1ccccc1SC2)Nc1nccs1 | 91.2% | 93.6% | 99.7% | 101% | 99.4% | 95.2% | 96.6% | 96.8% | 121% | 105% | 84.8% | 101% | 88.7% | 102% | 96.2% | 122% | 97.2% | 108% | 102% |
| CC(C)CCSc1nc(-c2ccc(F)cc2)c(C#N)c(N2CCN(C)CC2)n1 | 91.5% | 96.8% | 87.8% | 85.2% | 88.8% | 59% | 65% | 65.6% | 84.6% | 94.4% | 62.7% | 97.4% | 53.3% | 78.8% | 83% | 101% | 93.1% | 64.1% | 94.7% |
| CN(C)N1C(=O)c2c(Cl)c(Cl)c(Cl)c(Cl)c2C1=O | 96.9% | 103% | 112% | 108% | 110% | 94.2% | 104% | 103% | 111% | 120% | 98.4% | 123% | 115% | 112% | 106% | 123% | 118% | 104% | 101% |
| Oc1c(C(Nc2cccc3ccccc23)c2ccccc2)ccc2cccnc12 (stereo unspecified) | 41.8% | 50.6% | 37.2% | 52.2% | 5.7% (active) | 16.1% | 33.6% | -13.6% (active) | 38% | 35% | 11.6% | 31.7% | 17.8% | 69.4% | 23.4% | 7.99% (active) | 43.3% | 22.5% | 0.701% (active) |
